A number with no mark means an inactive call. Active and inactive are the calls of the source. Rule as the data show it: active = inhibition above about 44%; inactive = the rest.
molecular target: Steroidogenic factor 1 (Homo sapiens) (UniProt Q13285); test: SF1 (NR5A1) inverse agonists, counter-screen for LRH-1 inverse agonist project, cell-based, luminescence, high throughput (AID 651614); settings: cell-based SF1 luciferase reporter, at 3.6 µM, stronger effect = higher value;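 also: cells cotransfected with StAR promoter reporter and SF1 expression vector; 0% = vehicle on cells with receptor and 100% = vehicle on cells lacking receptor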
Sequence (Q13285 whole entry, looked up): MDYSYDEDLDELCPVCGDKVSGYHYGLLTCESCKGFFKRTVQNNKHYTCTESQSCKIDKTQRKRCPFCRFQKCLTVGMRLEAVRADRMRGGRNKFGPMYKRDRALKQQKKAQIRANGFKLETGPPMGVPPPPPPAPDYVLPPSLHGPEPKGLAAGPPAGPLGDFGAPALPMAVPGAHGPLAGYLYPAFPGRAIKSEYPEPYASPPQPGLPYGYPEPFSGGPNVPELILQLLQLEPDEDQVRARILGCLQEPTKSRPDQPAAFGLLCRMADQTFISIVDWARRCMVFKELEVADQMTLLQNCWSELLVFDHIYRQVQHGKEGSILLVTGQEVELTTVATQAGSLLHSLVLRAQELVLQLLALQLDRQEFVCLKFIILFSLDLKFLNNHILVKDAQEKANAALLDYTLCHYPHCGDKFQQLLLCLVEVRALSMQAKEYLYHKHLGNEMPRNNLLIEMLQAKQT

SMILES	inhibition
Cc1nc2ccccc2n1/N=C/c1ccc([N+](=O)[O-])o1	68.1% (active)
Nc1nc2ccc(Cl)cc2cc1C(=O)NCc1ccc(Oc2ccccc2)cc1	51.1% (active)
CCOC(=O)c1c(NC(=O)/C=C/C(=O)O)sc(C)c1-c1ccc(Cl)cc1	48.9% (active)
O=C(CCl)NCc1cc(-c2ccc(Cl)cc2)no1	72.3% (active)
CCc1ccccc1NC(=O)CSc1nc2n[nH]c(C)c2c(=N)n1-c1cccc(OC)c1	19.4%
Cc1no[n+]([O-])c1COc1ccc(/C=C2\NC(=S)NC2=O)cc1	45.9% (active)
CCCc1cc(=O)oc2c(C)c(OCC(=O)NC3CC(C)(C)NC(C)(C)C3)ccc12	59% (active)
CC(=O)Nc1ncc(Cc2cc(Cl)ccc2Cl)s1	46.7% (active)
CCOc1ccc(CCNC(=O)COC(=O)c2cc(S(=O)(=O)N3CCOCC3)ccc2F)cc1OCC	57.1% (active)
O=C(N/N=C/c1ccc([N+](=O)[O-])s1)c1ccccc1Br	65.3% (active)
CCOC(=O)C1CCN(Cc2cc(Cl)c3ccccc3c2O)CC1	32.9%
O=C(NCCN1C(=O)S/C(=C\c2ccc(OC(F)F)cc2)C1=O)c1cnccn1	33.1%
N#Cc1ccc(NC(=O)COc2ccc(-n3cnnn3)cc2)cc1	35.9%
COc1ccc(NS(=O)(=O)c2ccc(OCC(=O)N3CCOCC3)cc2)cc1Cl	34.3%
CCN(CC)C1Oc2cc3c(cc2C(c2cc(OC)c(OC)c(OC)c2)C1C)OCO3 (stereo not given)	29.8%
